Test systems include SK-MEL-2 melanoma; EKVX NSCLC; UO-31 renal; TK-10 renal; ACHN renal; CAKI-1 renal; A498 renal; CCRF-CEM leukemia; MOLT-4 leukemia; SN12C renal.
Common to all, as to test: NCI-60 one-dose screen, 48 h (100 = growth as untreated, 0 = no growth, -100 = all killed)
Holding throughout (conditions): 10 µM unless noted

Compounds without any hit were thinned out: in the full panel of roughly 83,000, 20% have a hit.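 Negative percent growth values reflect cell death: -40 means 40% of the cells present at the start died, and -100 means all died.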 A number with no mark means an inactive call. Active and inactive are the calls of the source. Rule for the calls: active = growth percent below 10; inactive = the rest.

As for `Nc1c(Cl)cc(/C=C2\C=Cc3ccccc32)cc1Cl`, the growth is 120% in the experiment on SK-MEL-2 melanoma; 94.2% in the experiment on EKVX NSCLC; 95.7% with UO-31 renal; 107% in the experiment on TK-10 renal; 101% with ACHN renal; 110% in the experiment with CAKI-1 renal. For the same compound, the growth in the experiment on A498 renal is 97.6%; in the experiment on CCRF-CEM leukemia, 106%; with MOLT-4 leukemia, 98.7%.
For `CN1c2ccccc2S(=O)(=O)n2c(SCC(=O)Nc3nc4ccc(F)cc4s3)nnc21`, the growth with SK-MEL-2 melanoma is 52.6%; with EKVX NSCLC it was 102%; in the experiment with UO-31 renal, -65.7% (active); in the experiment with TK-10 renal, 130%; in the experiment on ACHN renal it was 96.1%; in the experiment with CAKI-1 renal, 97.3%. Further, the growth was 119% in the experiment with A498 renal, 31.1% in the experiment with CCRF-CEM leukemia and 81.9% with MOLT-4 leukemia.
Take `N#Cc1c(-c2ccccc2)cc(-c2ccccc2)n(CCCCC(=O)NO)c1=O`: the growth with SK-MEL-2 melanoma is 40.6%; in the experiment with EKVX NSCLC it was 30.6%; in the experiment on UO-31 renal, -51.6% (active); with TK-10 renal it was 28.4%; with ACHN renal, 2.83% (active); with CAKI-1 renal, 1% (active). The figures for the growth with A498 renal, with CCRF-CEM leukemia and in the experiment on MOLT-4 leukemia were 13.2%, 11.9% and 11.4%, respectively.
Regarding `Cc1c2cnccc2c(C)c2c1c1cc(CO)ccc1n2C`, the growth was -75.5% (active) in the experiment with SK-MEL-2 melanoma; -15.2% (active) with EKVX NSCLC; -32.6% (active) in the experiment on UO-31 renal; -27.7% (active) in the experiment with TK-10 renal; -36.4% (active) in the experiment with ACHN renal; -28.3% (active) in the experiment on CAKI-1 renal. The growth was -67.1% (active) in the experiment with A498 renal, -7.79% (active) with CCRF-CEM leukemia and -10.8% (active) in the experiment with MOLT-4 leukemia.
As for `CC[C@@H](C(=O)[C@@H](C)[C@@H](O)[C@H](C)[C@@H]1O[C@@H]([C@@H](CC)C(=O)ONC(=O)c2ccccc2O)CC[C@@H]1C)C1O[C@]2(C=CC(=O)[C@]3(CC[C@@](C)([C@H]4CC[C@](O)(CC)[C@H](C)O4)O3)O2)[C@H](C)C[C@@H]1C` (some centres not stated), the growth in the experiment on SK-MEL-2 melanoma is 76.9%; with EKVX NSCLC, 45.2%; in the experiment with UO-31 renal, 36.9%; in the experiment with TK-10 renal, 75.8%; with ACHN renal it was 50.2%; with CAKI-1 renal it was 39.2%. In addition, the growth was 36.4% in the experiment on A498 renal, 36.6% in the experiment on CCRF-CEM leukemia and 45.1% in the experiment on MOLT-4 leukemia.
As to `O=C(Oc1ccc2c(c1)sc1nc(-c3ccccc3)[nH]c(=O)c12)C(F)(F)F`, the growth in the experiment with SK-MEL-2 melanoma was 26.6%; in the experiment on EKVX NSCLC, 58.8%; with UO-31 renal it was 26.1%; in the experiment with TK-10 renal, 61.7%; with ACHN renal, 29%; with CAKI-1 renal, 19.3%. In addition, the growth is 23.6% in the experiment on A498 renal, 21.9% with CCRF-CEM leukemia and 13.5% in the experiment on MOLT-4 leukemia.
As to `COc1ccc(C/C(C)=C(\c2ccc(Cl)cc2)c2ccc(OCCCN(C)C)cc2)cc1`, the growth in the experiment on SK-MEL-2 melanoma was 111%; in the experiment with EKVX NSCLC, 94.1%; with UO-31 renal, 62.4%; in the experiment on TK-10 renal it was 86.7%; in the experiment on ACHN renal, 90%; with CAKI-1 renal it was 87.3%. The growth in the experiment on A498 renal is 114%; in the experiment on CCRF-CEM leukemia, 56.9%; in the experiment with MOLT-4 leukemia, 40.9%.
Regarding `COc1ccc(Cl)cc1Nc1nc(C(F)(F)F)ccc1C(=O)N/N=C/c1ccc([N+](=O)[O-])cc1`, the growth in the experiment on SK-MEL-2 melanoma is -8.38% (active); with SN12C renal, 5.05% (active); with UO-31 renal, -1.49% (active); with TK-10 renal, 10.5%; in the experiment on CAKI-1 renal, 4.56% (active); with A498 renal, 3.24% (active). The growth is 9.15% (active) in the experiment with CCRF-CEM leukemia and 2.93% (active) with MOLT-4 leukemia.
In the case of `Nc1ncccc1O`, the growth in the experiment with SK-MEL-2 melanoma is 17.3%; with SN12C renal, 96.7%; in the experiment with UO-31 renal it was 92.5%; in the experiment with TK-10 renal, 108%; in the experiment on ACHN renal, 5.59% (active); in the experiment with CAKI-1 renal, 56.6%. Further, the growth is 99.7% in the experiment with A498 renal, 84.6% in the experiment on CCRF-CEM leukemia and 65% in the experiment with MOLT-4 leukemia.
On to `COc1ccccc1/C=C/C(=O)Nc1ccc(F)cc1`, for which the growth with SK-MEL-2 melanoma is 99.1%; in the experiment with SN12C renal, 111%; in the experiment with UO-31 renal, 87.6%; in the experiment on ACHN renal, 101%; with CAKI-1 renal it was 90.7%; with A498 renal, 102%. In addition, the growth in the experiment on CCRF-CEM leukemia was 97.6%; with MOLT-4 leukemia it was 88.1%.
As to `C=C[C@@]1(C)CC(=O)[C@@H](C(C)(C)c2cn(C)c3ccc(Br)cc23)C[C@@H]1O[Si](C)(C)C(C)(C)C`, the growth in the experiment with SK-MEL-2 melanoma was 97.8%; with SN12C renal, 97.6%; in the experiment on UO-31 renal, 94%; with TK-10 renal, 98.1%; with ACHN renal, 111%; in the experiment with CAKI-1 renal, 90.2%. Moreover, the growth with A498 renal is 106%; in the experiment with CCRF-CEM leukemia, 89.5%; with MOLT-4 leukemia, 94.7%.
Consider `COc1ccc(Nc2ncc(I)c(NCCCNC(=O)C3CCC3)n2)cc1`, for which the growth is 35.5% with SK-MEL-2 melanoma; 19.8% with SN12C renal; -94.1% (active) in the experiment on UO-31 renal; -14.5% (active) in the experiment on TK-10 renal; 0.394% (active) in the experiment with CAKI-1 renal; -51.4% (active) in the experiment with A498 renal. In addition, the growth is 2.24% (active) in the experiment on CCRF-CEM leukemia and 10.5% with MOLT-4 leukemia.
For the compound `O=C(Nc1cccnc1Nc1ccc(Cl)cc1)c1cn(Cc2cccc(Oc3ccccc3)c2)nn1`, the growth was 61.8% with SK-MEL-2 melanoma; 46.4% with SN12C renal; 31.9% in the experiment on UO-31 renal; 82.4% in the experiment with TK-10 renal; 55.2% in the experiment on ACHN renal; 53.6% in the experiment with CAKI-1 renal. In addition, the growth in the experiment on A498 renal is 26.6%; with CCRF-CEM leukemia it was 39%; in the experiment with MOLT-4 leukemia, 28.8%.
For `COc1cc(/C=C/c2cn[nH]c2-c2ccc(C)cc2)cc(OC)c1OC`, the growth in the experiment with SK-MEL-2 melanoma was 2.13% (active); with SN12C renal, 51.2%; with UO-31 renal it was 45.9%; in the experiment on TK-10 renal it was 66%; in the experiment with ACHN renal, 49.4%; in the experiment on CAKI-1 renal, 32.6%. Moreover, the results for the growth with A498 renal, with CCRF-CEM leukemia and in the experiment on MOLT-4 leukemia were 33.8%, 24.8% and 22.8%, respectively.
As for `CNC(=O)c1cc(Oc2ccc3c(c2)sc2nc(-c4ccc(NC(=O)[C@@H](NC(=O)OC)C(C)C)cc4)cn23)ccn1`, the growth in the experiment with SK-MEL-2 melanoma was 59.6%; with SN12C renal, 72.2%; with UO-31 renal, 52.5%; in the experiment on TK-10 renal, 85.4%; with ACHN renal it was 83.3%; in the experiment on CAKI-1 renal, 77.1%. The growth in the experiment with A498 renal is 68.5%; in the experiment with CCRF-CEM leukemia it was 23.5%; with MOLT-4 leukemia it was 23.8%.

Values taken from PubChem BioAssay (NCI).
